Screening results (PubChem BioAssay)
Hits are enriched below; roughly 5.7% of the tested compounds scored in any of these assays.
Gal4-VP16 FLuc: inhibits Gal4-VP16 luciferase reporter, ROR gamma counter-screen. Drosophila S2 Gal4-VP16 UAS-luciferase, luminescence, 20 h. Potency, µM (doses to about 53.6 µM), inactives show top-dose activity, negative = inhibition, hits mostly inhibitors. 310,000 tested, 3.5% active. AID 2546;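 note: Gal4-VP16 expression switched on by copper sulfate through the metallothionein promoter; nearly all actives have a fitted effect of over 50% in size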
NPSR antag: blocks cAMP signaling of the human neuropeptide S receptor; CHO-NPSR cells, cAMP TR-FRET, antagonist mode; 220,000 tested, 1% active; Potency, µM (top dose mostly 38.3 µM), without a hit: at the highest dose activity change, negative = inhibition, usual class: inhibitors; AID 1461; note: nearly all actives have a fitted effect of over 50% in size
B2AR arrestin: beta2AR (human) beta-arrestin recruitment activity | P07550 | beta-arrestin recruitment to beta2AR, cell-based reporter | Potency, µM (doses to about 46.1 µM), without a hit: at the highest dose activation, hits mostly activators | 330,000 tested, 0.02% active | AID 492947;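 note: 0% = DMSO controls and full agonism = EC100 isoproterenol or metaproterenol; nearly all actives have a fitted effect of over 65% in size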
RORg inh: ROR gamma (mouse) transcription inhibition; Drosophila S2 Gal4-RORgamma UAS-luciferase reporter, 20 h; Potency, µM (highest dose often 53.6 µM), for the others: at the highest dose activity change, negative = inhibition, hits mostly inhibitors; 310,000 tested, 5.4% active; AID 2551; note: nearly all actives have a fitted effect of over 60% in size
Target sequence (P51450 whole entry, looked up, the tested form may be a part): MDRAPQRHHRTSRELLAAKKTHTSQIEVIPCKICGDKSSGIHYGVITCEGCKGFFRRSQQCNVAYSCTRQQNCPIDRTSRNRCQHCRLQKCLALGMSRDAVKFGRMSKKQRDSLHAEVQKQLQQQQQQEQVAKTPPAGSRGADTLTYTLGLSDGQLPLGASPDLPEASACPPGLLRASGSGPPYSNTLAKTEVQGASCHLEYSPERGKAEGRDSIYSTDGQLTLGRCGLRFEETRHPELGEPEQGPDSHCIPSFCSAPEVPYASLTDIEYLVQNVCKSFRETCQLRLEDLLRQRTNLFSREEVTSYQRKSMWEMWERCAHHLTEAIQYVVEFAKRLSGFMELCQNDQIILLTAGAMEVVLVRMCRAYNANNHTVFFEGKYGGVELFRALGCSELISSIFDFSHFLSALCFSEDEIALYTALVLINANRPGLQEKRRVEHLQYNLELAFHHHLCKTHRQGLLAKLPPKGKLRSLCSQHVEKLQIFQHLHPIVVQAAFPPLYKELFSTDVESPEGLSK
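Stably transfected Drosophila Schneider cells are the test system, with ROR gamma fused to Gal4 and luciferase under UAS control; luminescence is read after 20 hr of 700 uM copper sulfate induction at ambient temperature.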
* hit, by the source's call; ? = inconclusive; · = no result shown; [ ] = dose if it differs, or a comment. Calls come from the whole dose curve; as a rule, active = well fitted curve in the direction sought with a large enough effect; inconclusive = small, poorly fitted or top-dose-only effect, or another doubt; inactive = no such curve, though single readings can be large; an effect the other way counts as inactive or inconclusive. Unless noted, % is set by controls: 0 for no effect and ±100 for the full control effect; potency is the fitted concentration of half-maximal effect.

SMILES | Gal4-VP16 FLuc | NPSR antag | B2AR arrestin | RORg inh
Cc1cc(C)cc(C(=O)NC(=S)Nc2cccnc2)c1 | ? | · | -1% | 10µM*
Cc1ccc2nc(-c3ccccn3)c(Nc3ccccc3C)n2c1 | -7%[10 µM] | 13µM* | 0% | 14µM*
CCOC(=O)OCC1OC(C#Cc2ccccc2)C=CC1OC(=O)OCC (stereo unspecified) | -1%[10 µM] | · | · | -6%[10 µM]
O=S(=O)(Nc1nc2ccccc2nc1NCc1ccco1)c1ccc(Cl)cc1 | 11µM* | -8%[46.1 µM] | 0% | -37%
CC(=O)Nc1ccccc1C(F)(F)F | 2% | -3%[7.67 µM] | 0% | 0%
COCCCN1C(=O)c2ccc(C(=O)NCCc3ccccc3)cc2C1=O | ? | · | 5% | ?
O=C1Nc2ccc(F)cc2C12SCCS2 | -6% | 3%[46.1 µM] | -1% | -20%
CC1(C)CC(=O)C=C(NCC(O)c2ccccc2)C1 (stereo unspecified) | -4% | · | 0% | 1%
Nc1ccccc1C(=O)NNc1ncc(C(F)(F)F)cc1Cl | 1µM* | -3%[46.1 µM] | 6% | 0.79µM*
Cc1ccc(NC(=S)NNC(=S)Nc2cccc(C(F)(F)F)c2)cc1 | -6% | -7% | -1% | -1%
CCOc1ccc(C(=O)O/N=C(\N)c2ccccn2)cc1 | 10µM* | · | -1% | 4.5µM*
O=C(Cn1cc(C(F)(F)F)ccc1=O)N/N=C/c1ccccc1O | 10µM* | 14% | -1% | 2µM*
O=C(O)C1CCCN1 (stereo unspecified) | 5% | · | · | 7%
C/C(CC(=O)NC1CCCCC1)=N\NC(=O)c1ccccc1C | -4% | · | 0% | -1%
Cc1ccc(-c2cn3cccc(C)c3n2)cc1 | -44% | -22% | 0% | 11µM*
CCCC(=O)Nc1ccc(-c2nc3cc(C)ccc3o2)cc1 | 2.8µM* | -10%[46.1 µM] | 0% | 4µM*
Cc1ccc(-c2nnc(SCC(=O)N/N=C/c3ccccc3C(=O)O)n2-c2ccccc2)cc1 | -12% | 24% | 0% | 7%
O=C(c1ccncc1)N1CCC2(CCCN(c3ccncc3)C2)CC1 | -17% | · | · | 0%
C/C(=N\NC(=S)NC1CCCCC1)c1ccc(C#N)cc1 | 2µM* | 2% | 2% | 2.2µM*
C=CCn1c(O)c(N=NC(=S)Nc2ccc(OC)c(Cl)c2)c2ccccc21 | 4µM* | -2% | 0% | 2.8µM*
COc1ccccc1CNCCCCCCNCCCCCCCCNCCCCCCNCc1ccccc1OC | · | 13µM* | · | ·
Cc1cc(C)nc(SCCn2c(N3CC(C)OC(C)C3)nc3c2c(=O)n(C)c(=O)n3C)n1 (stereo unspecified) | -2% | 6% | 0% | -12%
CCOC(=O)c1c(C)[nH]c(C(=O)N/N=C/c2cc([N+](=O)[O-])ccc2O)c1C | ? | · | 0% | 2.2µM*
COC(=O)COn1c(-n2nc(C)cc2C)nc2ccccc2c1=O | 8.9µM* | -11%[46.1 µM] | 0% | 4µM*
CC1CCCC(NC(=O)CSc2n[nH]c(=O)n2Cc2ccccc2)C1C (stereo unspecified) | · | · | -1% | ·
SMILES | Gal4-VP16 FLuc | NPSR antag | B2AR arrestin | RORg inh
Cc1cccc2cc(-c3nc4ccc(C(=O)O)cc4[nH]3)c(=O)oc12 | 5µM* | · | 1% | 2.8µM*
O=C(Nc1nnc(-c2ccc(Cl)cc2)o1)NC1CCCCC1 | 3.5µM* | 4%[46.1 µM] | 0% | ?
CC(=O)c1ccc(NC(=S)NN2C(C)CCCC2C)cc1 (stereo unspecified) | ? | -1% | 0% | 8.9µM*
CCC(C)Nc1nc(SC(C(C)=O)C(C)=O)nc(N(C)C)n1 (stereo unspecified) | ? | -12%[46.1 µM] | 0% | 13µM*
Cc1cc(/C=C2/NC(=O)NC2=O)c(C)n1-c1sc2c(c1C#N)CCCC2 | 0% | -17%[46.1 µM] | 8% | 11µM*
Cc1ccc(C)c(-n2cc[nH]c2=S)c1 | ? | 1%[46.1 µM] | 0% | 11µM*
COc1ccc(NC(=S)Nc2cccc(C)n2)cc1 | 4.5µM* | ? | ? | ?
CNC(=O)[C@H]1O[C@@H](n2cnc3c(NCc4ccc(N)cc4)ncnc32)[C@H](O)[C@H]1O | · | 1%[46.1 µM] | · | ·
C/C(=N\NC(=O)c1ccn(C)n1)c1ccco1 | -6% | · | 0% | -25%
CN(C1=C(N2CCCCC2)C(=O)c2ccccc2C1=O)c1ccccc1 | 9% | 13µM* | 0% | -25%
CC(C)(C)NC(=O)C(c1ccncc1)N(C(=O)c1csnn1)c1cccc2ccccc12 (stereo unspecified) | 1% | -12% | 0% | -2%
O=C(Nc1nnc(-c2cccnc2)o1)c1ccccc1Cl | ? | -4% | 0% | 8.9µM*
O=C(Oc1cncc(Cl)c1)c1ccco1 | -5% | 7%[46.1 µM] | 0% | ?
